Reference: PubChem BioAssay (NCI)
Compounds without any hit were thinned out: in the full panel of roughly 83,000, 20% have a hit.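 Single-concentration screen, 48 h exposure, 96-well plates. Endpoint: percent growth. Below 10 = active.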 Unmarked numbers belong to inactive results. Active and inactive are the calls of the source.

Assays:
Experiment in all cases: NCI-60 one-dose screen, 48 h (100 = growth as untreated, 0 = no growth, -100 = all killed)
Details in all cases: 10 µM unless noted
NCI-H23 lung = test system: NCI-H23 lung
NCI-H226 lung = test system: NCI-H226 lung
NCI-H322M lung = test system: NCI-H322M lung
HOP-62 NSCLC = test system: HOP-62 NSCLC
NCI-H460 lung = test system: NCI-H460 lung
HOP-92 NSCLC = test system: HOP-92 NSCLC
NCI-H522 lung = test system: NCI-H522 lung
A549/ATCC NSCLC = test system: A549/ATCC NSCLC
786-0 renal = test system: 786-0 renal
COLO 205 colon = test system: COLO 205 colon
DU-145 prostate = test system: DU-145 prostate
K-562 leukemia = test system: K-562 leukemia
MALME-3M melanoma = test system: MALME-3M melanoma
MDA-MB-231 breast = test system: MDA-MB-231 breast
RXF 393 renal = test system: RXF 393 renal
SF-268 CNS = test system: SF-268 CNS
SF-295 CNS = test system: SF-295 CNS
SF-539 CNS = test system: SF-539 CNS
UACC-257 melanoma = test system: UACC-257 melanoma
M14 melanoma = test system: M14 melanoma

Compound | growth (NCI-H23 lung) | growth (NCI-H226 lung) | growth (NCI-H322M lung) | growth (HOP-62 NSCLC) | growth (NCI-H460 lung) | growth (HOP-92 NSCLC) | growth (NCI-H522 lung) | growth (A549/ATCC NSCLC) | growth (786-0 renal) | growth (COLO 205 colon) | growth (DU-145 prostate) | growth (K-562 leukemia) | growth (MALME-3M melanoma) | growth (MDA-MB-231 breast) | growth (RXF 393 renal) | growth (SF-268 CNS) | growth (SF-295 CNS) | growth (SF-539 CNS) | growth (UACC-257 melanoma) | growth (M14 melanoma)
COC(=O)c1c2c(c[n+]([O-])c1C)C(=O)C=C(NCc1ccccc1)C2=O | -39.1% (active) | -90.8% (active) | -100% (active) | -95.3% (active) | -79.8% (active) | -74.5% (active) | -57.9% (active) | -64.2% (active) | -69% (active) | -73.7% (active) | -94.7% (active) | -29% (active) | -100% (active) | -17.7% (active) | -94.1% (active) | -51.6% (active) | -93.7% (active) | -99% (active) | -92.2% (active) | -92.2% (active)
COc1ccc(C(=O)Nc2ncc(Cc3ccc(Cl)cc3)s2)cc1 | 30.5% | 41.7% | 35.7% | 21.2% | 5.09% (active) | 41.4% | -16.3% (active) | 17.7% | 17.6% | -2.86% (active) | 12.6% | 7.71% (active) | 57.2% | 31.3% | 3.43% (active) | 44.8% | 1.3% (active) | -22.9% (active) | 46.8% | -29.4% (active)
O=C1c2cccnc2C(=O)c2c1c(C(=O)OCCc1ccccn1)c1ccccn21 | -55.8% (active) | -50.1% (active) | -53.3% (active) | -79% (active) | -71% (active) | 15.1% | -50.4% (active) | -65.9% (active) | -63.2% (active) | -62.3% (active) | -87.9% (active) | -2.55% (active) | -57.5% (active) | 5.98% (active) | -46.6% (active) | -1.63% (active) | -50.9% (active) | -57.2% (active) | -53.2% (active) | -70.5% (active)
CN1C(=O)/C(=C/c2ccc(C(=O)Nc3ncc(Cc4cccc(C(F)(F)F)c4)s3)cc2)SC1=S | 37.5% | 58% | 69.5% | 58.5% | 30.1% | 27.3% | 35.5% | 47.4% | 65% | 53% | 68.5% | 48.2% | 32.2% | 69.1% | 26.9% | 59.3% | 26.4% | 56.3% | 71.7% | 16.4%
O=C1OCC2=C1C(c1ccccc1)c1cc3c(cc1N2CCO)OCCO3 (stereo not given) | 30.9% | 15.8% | 48.7% | 27.3% | 5.36% (active) | 44.5% | -47.4% (active) | 23.6% | 20.8% | -47.6% (active) | -9.9% (active) | 10.5% | 67.1% | 14.2% | 10.8% | 32.1% | 0.89% (active) | -22.7% (active) | 47.3% | -21.8% (active)
CCN(CCNc1ccc(C)c2sc3cc(Cl)ccc3c(=O)c12)CC(C)(C)O | 82.3% | 87.6% | 74% | 45.3% | 44.4% | 48.3% | 76.7% | 50.9% | 47.6% | 21.4% | 86.8% | 29.7% | 67.5% | 32% | -18.5% (active) | 79.8% | 88% | 65.8% | -8.78% (active) | -65.9% (active)
CCOC(=O)C1=C(CC(O)c2ccc(OC)cc2OC)NC(=O)NC1c1ccccc1 (stereo not given) | 103% | 100% | 104% | 97.8% | 113% | 82.5% | 98.5% | 107% | 102% | 126% | 110% | 56.1% | 93.8% | 99.4% | 120% | 109% | 109% | 95.1% | 102% | 109%
C(=C(\C1=NCCN1)n1ccc2ccccc21)/c1ccccc1 | 97% | 93.5% | 97.7% | 96.3% | 101% | 78.7% | 89.7% | 99.9% | 98.3% | 107% | 103% | 96.7% | 93.4% | 96.8% | 89.9% | 91.8% | 99.3% | 99.5% | 93.3% | 91.4%
CCCc1cc(=O)oc2c(C(=O)CC(C)C)c(O)c(CC=C(C)C)c(O)c12 | -29.1% (active) | 23.5% | 22.3% | 51.1% | 15.8% | -25.5% (active) | 16% | 23.8% | 29.2% | 50.3% | 31.3% | 14.3% | -6.82% (active) | -15.9% (active) | 27.3% | 26.5% | 17.8% | 42.2% | 22.7% | 33.6%
COc1ccc(Oc2ccc(/C=C/C(=O)c3cc4ccccc4oc3=O)cc2)cc1 | 81% | 92.2% | 84.5% | 85.6% | 102% | 58.2% | 65.1% | 95.2% | 108% | 120% | 101% | 78.7% | 94.2% | 76% | 100% | 80.9% | 104% | 92.5% | 93.3% | 90.5%
O=C(NCc1ccc(Cn2c(=O)sn(-c3ccccc3)c2=O)cc1)OCc1ccc2cccc(O)c2n1 | -67.4% (active) | 35.6% | 67.4% | -58.2% (active) | 27.2% | -65.3% (active) | -53.5% (active) | -27.3% (active) | -87.7% (active) | -57.4% (active) | -91.7% (active) | -9.02% (active) | -68.7% (active) | -45.7% (active) | -94.3% (active) | -46.2% (active) | 50.2% | -91.7% (active) | -25% (active) | -64.2% (active)
Cc1nc([P+](c2ccccc2)(c2ccccc2)c2ccccc2)c(N2CCCCC2)o1 | 17.1% | 53.9% | 78.4% | 30.3% | 12.7% | 16.7% | 28.8% | 32.8% | 60.3% | -45.3% (active) | 30.2% | 15.8% | 53.7% | 43.5% | 67% | 26% | 32.7% | 46.6% | 8.05% (active) | 37%
CN(C)CCC(=O)C1CC1 | 97% | 102% | 98.4% | 91.2% | 103% | 101% | 97.1% | 103% | 99.4% | 112% | 111% | 102% | 102% | 103% | 104% | 102% | 116% | 107% | 91.7% | 104%
COc1ccc(Cl)cc1Nc1nc(C(F)(F)F)ccc1C(=O)N/N=C/c1ccc([N+](=O)[O-])cc1 | 18% | 13.6% | -1.09% (active) | 11.4% | 0.872% (active) | -47.7% (active) | -8.55% (active) | 6.02% (active) | 8.42% (active) | 9.91% (active) | 12.8% | 2.07% (active) | 11.5% | -14.9% (active) | 13% | 15.3% | -52% (active) | 10.8% | -3.41% (active) | 36.2%
CCOC(=O)CNC1=C(Cl)C(=O)N(Cc2ccc(Cl)cc2)C1=O | 102% | 99.7% | 97% | 98% | 104% | 93.4% | 89.1% | 106% | 99% | 118% | 113% | 106% | 93.9% | 104% | 120% | 98.5% | 108% | 90.6% | 106% | 105%
